Assay outcomes from PubChem BioAssay.
FUS suppressor – FUS proteinopathy suppression in yeast. S. cerevisiae FUS-expressing, growth rescue, OD600, 24 h. Potency, µM (top dose mostly 76.6 µM), usual class: activators. hit rate 0.24% among 390,000. AID 1347120;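 further: plate controls were DMSO vehicle for no effect and reference control for full effect; nearly all actives have a fitted effect of over 55% in size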
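S. cerevisiae expressing FUS from galactose induction served as the toxicity model. Growth after 24hr at 30C, read as absorbance at 600 nm, indicates suppression of toxicity; compounds dosed at several concentrations.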
Abeta rescue – restores growth of yeast expressing A-beta42 peptide. yeast expressing A-beta42, growth rescue, OD600, 48 h; response scale: 0% DMSO, 100% iron-clioquinol control. Potency, µM (series often up to 46.1 µM), usual class: activators. hit rate 0.063% among 410,000. AID 1347071; further: nearly all actives have a fitted effect of over 55% in size
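Yeast growth medium received pinned compounds, then yeast cells expressing toxic A-beta were added; plates incubated at 30 C for 48 hr. Growth read as absorbance at 600 nm, normalized to DMSO and equimolar FeCl3 plus clioquinol controls.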
aSyn rescue – inhibitors of alpha-synuclein toxicity in yeast | Yeast expressing alpha-synuclein, growth rescue, BacTiter-Glo, 24 h | Potency, µM (titrated, usually from 46.1 µM), without a hit: at the top dose growth rescue (activation), actives largely listed as activators | hit rate 0.14% among 370,000 | AID 652106; further: % of control where 0% means no effect; nearly all actives have a fitted effect of over 65% in size
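Screening used galactose-induced yeast with toxic alpha-synuclein levels, exposed to compound for 24 hr at 30 deg C. Cell growth, read with BacTiter-Glo luminescence, gave the measured signal.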
TDP-43 yeast inh – inhibitors of TDP-43 toxicity in yeast; TDP-43 expressing yeast growth rescue, BacTiter-Glo, 24 h; Potency, µM (top dose mostly 46.1 µM), without a hit: at the top dose growth rescue (activation), hits mostly activators; hit rate 1.8% among 410,000; AID 652104; further: % of control where 0% means no effect; nearly all actives have a fitted effect of over 50% in size
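Yeast expressing TDP-43 (pregrown in raffinose, seeded at OD600=0.02 in galactose medium) exposed to compounds 24 hr at 30 deg C. Growth read by BacTiter-Glo luminescence; rescue of toxicity appears as increased signal.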
* marks the source's active call; other numbers are inactive results; i = inactive; ? = inconclusive; . = no result given; ! = a repeat was not active; [ ] = another dose, or the depositor's remark. This is a sample that favours compounds with a hit; in the whole collection about 2.1% have one here. The call rests on the fitted dose curve; in most records, active means well fitted curve in the direction sought with a large enough effect; inconclusive means small, poorly fitted or top-dose-only effect, or another doubt; inactive means no such curve, though single readings can be large; an effect the other way counts as inactive or inconclusive. Potency means the concentration at half of the fitted maximal effect.

SMILES	FUS suppressor	Abeta rescue	aSyn rescue	TDP-43 yeast inh
O=C(COC(=O)CCCOc1ccc(Cl)cc1Cl)NCc1ccc(F)cc1	i	?	5%	16µM*
COc1ccc2c(c1)CCc1sc(NC(=O)c3ccco3)nc1-2	i	i	-7%	20µM*
Cc1sc2ncnc(N3CCC(C(=O)Nc4cc(S(C)(=O)=O)ccc4Cl)CC3)c2c1C	i	i	0%	2%
COc1ccccc1Nc1nc(NCCCN(C)C)nc(N)c1[N+](=O)[O-]	i	i	-1%	15%
COC(=O)[C@]12C[C@H](CC(=O)N3CCCCC3)C(=O)N(Cc3ccco3)C1=C[C@H](C(C)(C)C)O[C@@H]2C	i	.	.	.
Cc1ccc2c(c1)sc1nc(-c3cc4cc(Cl)ccc4oc3=O)cn12	i	i	.	12%
Cc1cc(C(=O)CCl)c(C)n1Cc1ccco1	i	i	-31%	10µM*
COc1ccccc1NC(=O)CN1C(=O)CC(c2ccc(C)c(C)c2)=Nc2ccccc21	i	i	.	21%
CCOC(=O)CC[C@H]1CC[C@]2(CCCN(C(=O)c3ccno3)C2)O1	i	.	.	.
CC(C)Oc1ccc(-c2nc(-c3cccnc3)no2)cc1	.	.	3%	.
Cc1cccc(-c2nc(CCNC(=O)Cc3ccccc3)cs2)c1	i	i	.	16µM*
O=C(Cn1c(=O)c2cccn2c2cccnc21)NCCCN1CCN(c2ccccc2)CC1	i	.	.	.
CC(=O)Nc1ccc2c(c1)C(=O)N(C)[C@H]1CC[C@H](CC(=O)NCc3ccc(F)cc3)O[C@@H]1CO2	i	.	.	.
O=C(NC1CC2CCCC(C1)N2S(=O)(=O)c1ccccc1)c1ccco1 (stereo not given)	i	i	3%	0%
COc1cc2cc(CCCOC(=O)c3ccc(F)cc3)oc(=O)c2cc1OC	i	i	-5%	20µM*
CC(C)c1cnc2c(c1SCC(=O)Nc1cccc(F)c1)c(=O)n(C)c(=O)n2C	i	i	.	35µM*
Cc1cc2nc(C(C)(C)C)c(Cc3ccsc3)n2c(C)c1Br	i	?	-13%	13µM*
Oc1cc2cc(-c3csc(-c4ccc(F)cc4)n3)cc3c2n1CCC3	.	.	-5%	.
CCCSc1nnc(NC(=O)c2sc3nc(-c4cccs4)ccc3c2N)s1	13µM*	i	2%	-9%
CC(=O)N/C(=C/c1ccccc1)c1sc2ccccc2[n+]1CCCCI	.	.	-5%	.
COc1ccc(C)cc1NC(=O)CSc1nnc(COc2ccc(C)cc2)n1Cc1ccco1	i	i	1%	16µM*
C[C@@H]1CN([C@H](C)CO)C(=O)c2cccc(NC(=O)NC3CCCCC3)c2O[C@@H]1CN(C)C(=O)Nc1ccc(C(F)(F)F)cc1	32µM*	i	-15%	14%
O=C(NCc1ccco1)c1noc2c1CCCC2	i	i	0%	-9%
C=CCCC(=O)N[C@H]1CC[C@@]23CCCN2C(=O)CCC[C@H]3[C@H]1CCC	i	.	.	.
c1ccc(-c2cc3nc(NCc4ccc5c(c4)OCO5)ccn3n2)cc1	?	?	14%	14µM*
SMILES	FUS suppressor	Abeta rescue	aSyn rescue	TDP-43 yeast inh
CC(c1ccccc1)N1C(=O)c2cccnc2C1=O (stereo not given)	i	i	1%	2µM*
O=C(Cc1ccc(Cl)cc1)NNC(=S)NC(=O)c1cccs1	i	?	-28%	28µM*
COc1ccccc1C(=O)NCCSCc1c(F)cccc1Cl	i	i	2%	19%
O=C(Cc1cccs1)NNC(=S)NC(=O)c1ccco1	i	10µM*	?	?
COc1ccc(/C=C/C(=O)N2CCN(S(=O)(=O)c3ccccc3Br)CC2)cc1OC	?	i	?	22µM*
Cc1ccnc(SCc2cc(=O)c(OC(=O)c3ccc(C#N)cc3)co2)n1	i	.	.	.
CN(/N=C/c1ccc(O)cc1O)c1ncc(C(F)(F)F)cc1Cl	i	?	-36%	35µM*
O=C(NCC1CCN(C(=O)c2c(F)c(F)c(F)c(F)c2F)CC1)c1c(F)c(F)c(F)c(F)c1F	.	i	13%	13µM*
CC12CN3CC(C)(CN(C1)C3c1ccc(OCc3ccccc3)cc1)C2=O (stereo not given)	i	i	.	20µM*
Cc1cccc(OCCCC(=O)NNC(=O)c2ccncc2)c1	i	i	0%	-6%
O=C(Cn1c(=O)cnc2ccccc21)Nc1cc(Cl)ccc1N1CCOCC1	i	i	-1%	13µM*
Cc1nn(C)cc1CN(C)C(=O)CC12CC3CC(CC(C3)C1)C2	.	i	-1%	22µM*
COc1ccc(CCNC(=O)CCn2c(=O)c3ccccc3n(Cc3ccccc3F)c2=O)cc1OC	i	i	.	1%
COc1cccc(-n2c(C)nc3c(cnn3-c3ccc(C)c(C)c3)c2=O)c1	i	i	.	22µM*
COc1ccccc1N1CCN(C(=O)CCNS(=O)(=O)c2ccc(Br)s2)CC1	i	i	?	22µM*
COC(=O)[C@@]12CCCN1[C@H](c1ccc(-c3ccc(OC)cc3)c(OC)c1)[C@@H]1C(=O)N(C)C(=O)[C@@H]12	?	i	-6%	?
N/C(=N\OC(=O)CCCOc1ccccc1)c1ccccc1	i	i	1%	25µM*
O=C(c1cc(Cl)cc(Cl)c1)N1CC[C@H]2[C@H](CCCN2Cc2ccc(F)cc2)C1	i	.	.	.
COc1cc(/C=N/n2c(-c3cc(-c4ccccc4)n[nH]3)n[nH]c2=S)ccc1OCc1ccccc1	i	.	.	.
CN1CCCN(C(=O)Cc2c(Cl)cccc2Cl)c2nc3ccccc3nc21	i	i	8%	22µM*
CCOc1ccc(-c2cc(C(=O)OC)c3n(c2=O)CCC3)cc1	i	.	.	.
C/C(=C\C(=S)Nc1ccccc1)Nc1cccc2ccccc12	.	i	0%	11µM*
COc1cc2oc3ccc(C#Cc4ccccn4)cc3c(=O)c2cc1OC	i	i	13µM*	9%
CCn1c2ccccc2c2nnc(N3CCN(c4ccc(OC)cc4)CC3)nc21	i	i	.	17%
CC(NS(=O)(=O)c1ccccc1[N+](=O)[O-])c1ccccn1 (stereo not given)	.	.	1%	.
